Reference: PubChem BioAssay (NCI)
The panel holds about 83,000 compounds, 20% with a hit somewhere; the sample as a whole holds those more often.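 Percent growth is the endpoint: 0 to 100 indicates growth inhibition (40 means 60% inhibition), 0 means no net growth, and negative values indicate cell death.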 Active and inactive are the calls of the source. How the source made its calls: active means growth percent below 10; inactive means the rest.

Key:
Experiment in all cases: NCI-60 one-dose screen, 48 h (100 = growth as untreated, 0 = no growth, -100 = all killed)
Conditions in all cases: 10 µM unless noted
SR leukemia = test system: SR leukemia
RPMI-8226 leukemia = test system: RPMI-8226 leukemia
OVCAR-8 ovarian = test system: OVCAR-8 ovarian
OVCAR-5 ovarian = test system: OVCAR-5 ovarian
OVCAR-4 ovarian = test system: OVCAR-4 ovarian
SK-OV-3 ovarian = test system: SK-OV-3 ovarian
OVCAR-3 ovarian = test system: OVCAR-3 ovarian
HS 578T breast = test system: HS 578T breast
NCI/ADR-RES ovarian = test system: NCI/ADR-RES ovarian
IGROV1 ovarian = test system: IGROV1 ovarian

Measured: growth

Cc1ccc(O)c(NC(=O)c2ccc(CNc3ccnc(C(F)(F)F)c3)cc2)c1
inactive: SR leukemia 36.4% | RPMI-8226 leukemia 15.2% | OVCAR-8 ovarian 69.6% | OVCAR-5 ovarian 76.9% | OVCAR-4 ovarian 53.1% | SK-OV-3 ovarian 82% | OVCAR-3 ovarian 140% | HS 578T breast 85.4% | NCI/ADR-RES ovarian 50.3%

CCCCN1C(=O)/C(=c2\sc3n(c2=O)NC2C(N=3)N(CC)C(=O)N2CC)c2ccccc21 (stereo not drawn)
inactive: SR leukemia 24.5% | RPMI-8226 leukemia 60.2% | OVCAR-8 ovarian 36.2% | OVCAR-5 ovarian 48.4% | OVCAR-4 ovarian 50.8% | SK-OV-3 ovarian 77.2% | IGROV1 ovarian 47% | HS 578T breast 40.2% | NCI/ADR-RES ovarian 20.5%

Nc1c(C(=O)Nc2ccncc2)sc2nc3c(cc12)CCCCC3
inactive: SR leukemia 43.6% | RPMI-8226 leukemia 47.2% | OVCAR-8 ovarian 65.2% | OVCAR-5 ovarian 83.4% | OVCAR-4 ovarian 55.8% | SK-OV-3 ovarian 75.8% | OVCAR-3 ovarian 88.9% | HS 578T breast 85.1% | NCI/ADR-RES ovarian 75.5%

Cc1ccc(C)n1/C=C/n1c(C)ccc1C
inactive: SR leukemia 122% | RPMI-8226 leukemia 78.6% | OVCAR-8 ovarian 99.3% | OVCAR-5 ovarian 101% | OVCAR-4 ovarian 98.4% | SK-OV-3 ovarian 100% | OVCAR-3 ovarian 146% | HS 578T breast 113% | NCI/ADR-RES ovarian 92.4%

CCCCCCCCNc1cc2c3c(c1)CCCN3CCC2
active: OVCAR-3 ovarian 4.22%
inactive: SR leukemia 26% | RPMI-8226 leukemia 12.3% | OVCAR-8 ovarian 15.8% | OVCAR-5 ovarian 17.6% | OVCAR-4 ovarian 35.2% | SK-OV-3 ovarian 10.7% | HS 578T breast 23.3% | NCI/ADR-RES ovarian 70.7%

CN(Cc1cnc2nc(N)nc(N)c2n1)c1c(Cl)cc(C(=O)NC(CCC(=O)O)C(=O)O)cc1Cl (stereo not drawn)
inactive: SR leukemia 42.4% | RPMI-8226 leukemia 45.3% | OVCAR-8 ovarian 17.8% | OVCAR-5 ovarian 48.7% | OVCAR-4 ovarian 55.1% | SK-OV-3 ovarian 56.3% | IGROV1 ovarian 28.3% | HS 578T breast 66.1% | NCI/ADR-RES ovarian 35.1%

COc1ccc(C(c2cc(OC)c(OC)c(OC)c2)N2CCN(Cc3ccccc3)CC2)cc1 (stereo not drawn)
inactive: SR leukemia 16.1% | RPMI-8226 leukemia 84.1% | OVCAR-8 ovarian 92.6% | OVCAR-5 ovarian 84.7% | OVCAR-4 ovarian 97% | SK-OV-3 ovarian 66.2% | OVCAR-3 ovarian 69% | HS 578T breast 59.1% | NCI/ADR-RES ovarian 61.6%

Cc1ccc(C)c(-n2c(-c3ccc(Br)cc3)csc2=NC(=O)c2ccccc2F)c1
inactive: OVCAR-8 ovarian 65.3% | OVCAR-5 ovarian 112% | OVCAR-4 ovarian 40.6% | SK-OV-3 ovarian 86.9% | IGROV1 ovarian 213% | HS 578T breast 101% | NCI/ADR-RES ovarian 56.7%
active: SR leukemia -11.5% | RPMI-8226 leukemia -11.2%

Cc1ccc(/C=C/C(=O)c2ccc(NC(=O)CSc3nc4c([nH]3)c(=O)n(C)c(=O)n4C)cc2)c(C)c1
inactive: SR leukemia 30.4% | RPMI-8226 leukemia 52.6% | OVCAR-8 ovarian 40.3% | OVCAR-4 ovarian 36.9% | SK-OV-3 ovarian 30.9% | IGROV1 ovarian 36.3% | OVCAR-3 ovarian 13.8% | HS 578T breast 27.4% | NCI/ADR-RES ovarian 82.7%

O=c1[nH]cnc2c1C(c1ccc(Br)cc1)c1sc3c(F)cccc3c1O2 (stereo not drawn)
inactive: SR leukemia 54.7% | RPMI-8226 leukemia 60.4% | OVCAR-8 ovarian 95.3% | OVCAR-5 ovarian 90.7% | OVCAR-4 ovarian 94.9% | SK-OV-3 ovarian 117% | HS 578T breast 85.2% | NCI/ADR-RES ovarian 100%

O=C1CCC(C(=O)NN(c2ccccc2)c2ccccc2)N1 (stereo not drawn)
inactive: SR leukemia 19.7% | RPMI-8226 leukemia 17.8% | OVCAR-8 ovarian 103% | OVCAR-4 ovarian 103% | SK-OV-3 ovarian 96.6% | IGROV1 ovarian 105% | OVCAR-3 ovarian 95.4% | HS 578T breast 95.8% | NCI/ADR-RES ovarian 111%

O=C(CN1CCN(c2cc3c(cc2F)c(=O)c(C(=O)O)cn3C2CC2)CC1)N/N=C/c1ccncc1
inactive: SR leukemia 107% | RPMI-8226 leukemia 93.2% | OVCAR-8 ovarian 97.5% | OVCAR-4 ovarian 98.9% | SK-OV-3 ovarian 102% | IGROV1 ovarian 108% | OVCAR-3 ovarian 96.9% | HS 578T breast 101% | NCI/ADR-RES ovarian 107%

CCc1ccc(CCC(=O)Nc2ncc(Cc3ccc(Cl)cc3)s2)o1
active: OVCAR-3 ovarian 1.07% | HS 578T breast 2.63%
inactive: SR leukemia 18.4% | RPMI-8226 leukemia 31.5% | OVCAR-8 ovarian 31.3% | OVCAR-4 ovarian 63.8% | SK-OV-3 ovarian 37.4% | IGROV1 ovarian 34.8% | NCI/ADR-RES ovarian 17.3%

Cc1ccccc1OCC(O)COc1ccccc1C
inactive: SR leukemia 114% | RPMI-8226 leukemia 107% | OVCAR-8 ovarian 91.1% | OVCAR-4 ovarian 104% | SK-OV-3 ovarian 108% | IGROV1 ovarian 85.1% | OVCAR-3 ovarian 114% | HS 578T breast 117% | NCI/ADR-RES ovarian 111%

Cc1cc(N2CCCCC2)nc(N2CCN(CC(=O)Nc3ccc4c(ccn4Cc4ccccc4)c3)CC2)n1
inactive: SR leukemia 64% | RPMI-8226 leukemia 53.4% | OVCAR-8 ovarian 36.6% | OVCAR-5 ovarian 88.7% | OVCAR-4 ovarian 54.2% | SK-OV-3 ovarian 62.3% | HS 578T breast 66.7% | NCI/ADR-RES ovarian 47.9%
